# PubChem BioAssay
# Activity calls are given as the source filed them. Rule as the data show it: active = inhibition above about 30%; inactive = the rest.
# Test: growth suppression of yeast trafficking mutant, preliminary HTS, modulators of trafficking downstream of Golgi apparatus project, 1536-format plate, OD 615 nm (AID 637)
# Conditions: yeast transport mutant growth, absorbance 615 nm, 18 h; stronger effect = higher value
row,Structure (SMILES),inhibition
1,Cn1c(=O)[nH]c(=O)c2[nH]c(NCCCN3CCOCC3)nc21,-0.79% (inactive)
2,COc1ccc(CN(Cc2nc3ccccc3c(=O)[nH]2)C(=O)NC2CCCCC2)cc1,-0.5% (inactive)
3,O=C(Nc1ccncc1)c1cncc(Br)c1,1.5% (inactive)
4,COc1ccc(C(=O)Nc2ccc(C)cn2)c(OC)c1,0.98% (inactive)
5,C/C(=N\O)C(C)/[N+]([O-])=C/c1nc(C)c(C)n1O (stereo not given),0.48% (inactive)
6,CCC(C)(C)NC(=O)C(c1ccco1)N(C(=O)Cn1nnc2ccccc21)c1ccc2c(c1)OCO2 (stereo not given),-1.13% (inactive)
7,COc1ccc(OC)c(S(=O)(=O)N2c3ccccc3CC2C)c1 (stereo not given),-3.93% (inactive)
8,O=C(COc1ccccc1)Nc1ccc(-c2nnc(-c3ccco3)o2)cc1,-1.15% (inactive)
9,Cc1ccc(-c2noc(CCC(=O)NCC3CCN(Cc4cccc(C)c4)CC3)n2)cc1,1.83% (inactive)
10,CCOc1cc(C(=O)N2CCN=C2SC)cc(OCC)c1OCC,9.05% (inactive)
11,COc1ccc(-n2c(=O)c3c4c(sc3n3c(C)nnc23)CCCC4)cc1,-5.33% (inactive)
12,COc1ccc(CCNC(=O)c2cc(-c3cc(C)c(C)cc3O)n[nH]2)cc1OC,-4% (inactive)
13,CCC(Oc1ccc2ccccc2c1)C(=O)O (stereo not given),1.15% (inactive)
14,O=C(O)C1CC=CCC1C(=O)Nc1cc(Cl)ccc1Cl (stereo not given),-0.82% (inactive)
15,O=C(c1cnn2c(C(F)F)cc(C3CC3)nc12)N1CCOCC1,-10.2% (inactive)
16,O=C(CSCCSCC(=O)c1ccco1)c1ccco1,8.85% (inactive)
17,COC(=O)c1ccccc1NC(=O)CSc1nc2c(c(=O)n(C)c(=O)n2C)n1C,26.5% (inactive)
18,O=c1oc2ccccc2c2c1ncn2-c1ccccc1,-2.13% (inactive)
19,COc1ccc(C2CC(c3ccccc3)Nc3nc(NC(=O)c4cccs4)nn32)cc1 (stereo not given),-5.08% (inactive)
20,COC(=O)c1cccc(S(=O)(=O)N2CCN(c3nc4ccccc4s3)CC2)c1,-2.42% (inactive)

row,Structure (SMILES),inhibition
1,COC(=O)CCSCc1cn2cc(Cl)ccc2n1,-9.84% (inactive)
2,O=C(c1ccco1)N1CCN(S(=O)(=O)c2ccc(C3CCCCC3)cc2)CC1,2.42% (inactive)
3,COc1cccc(C(=O)CN2CCC(NC(=O)NC3CCCCC3)CC2)c1,-2% (inactive)
4,CSCCC(NC(=O)c1occc1C)C(=O)O (stereo not given),2.83% (inactive)
5,Cc1cccc(N2CCN(Cc3c(C)n(C)n(-c4ccccc4)c3=O)CC2)c1C,-1.31% (inactive)
6,CCOc1cc(C2C(C(=O)OC(C)C)=C(C)N=C3SCCC(=O)N32)ccc1OC(C)=O (stereo not given),2.18% (inactive)
7,O=C(Cc1cccs1)Nc1ccccc1C(=O)O,5.16% (inactive)
8,O=C(NCCN1CCOCC1)c1csc2c1CCCC2,-1.83% (inactive)
9,O=C(CSc1nc2ccccc2s1)N1CCOCC1,-9.03% (inactive)
10,CC1C(O)=C(c2nc3ccccc3[nH]2)C(=N)N1c1ccccc1 (stereo not given),-10.6% (inactive)
11,Cc1oc(-c2ccccc2F)nc1CS(=O)(=O)CC(=O)N1CCN(Cc2ccccc2)CC1,-0.98% (inactive)
12,CSCSC1=C(C#N)C(c2ccc(Cl)cc2)C(C(C)=O)=C(C)N1 (stereo not given),1.31% (inactive)
13,Cc1ccc2c(c1)CCCN2C(=O)Nc1ccc2c(c1)OCO2,6.89% (inactive)
14,COc1cccc(N2CCN(CC(=O)Nc3nnc(-c4ccccc4)s3)CC2)c1,-1.64% (inactive)
15,CCOC(=O)C1=C(C)NC(SC(C)=O)=NC1c1ccc(OC(C)=O)c(OC)c1 (stereo not given),-6.36% (inactive)
16,C/C=C(\C)c1nnc(NC(=O)C(C)C)s1,2.79% (inactive)
17,Cc1cc(C(=O)CSCc2nnc3n(CCC(C)C)c(=O)c4ccccc4n23)c(C)n1C,-0.73% (inactive)
18,COc1cccc(C(=O)NCc2nnc(SCC(=O)Nc3nccs3)n2-c2ccccc2)c1,1.17% (inactive)
19,O=C(OCC(=O)N1CCc2ccccc21)C1=COCCO1,-0.32% (inactive)
20,COc1cccc(Nc2cc(C)nc3ccccc23)c1,1.11% (inactive)
